In PubChem BioAssay (NCI):
About 83,000 compounds went through this panel and 20% of them were active in at least one assay; those are over-represented in the sample as a whole.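 48-hour exposure, single concentration, 96-well plates; percent growth endpoint where 0 means no net growth. Active: below 10.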 Activity calls are given as the source filed them.

Tested on: TK-10 renal
Assay: NCI-60 one-dose screen, 48 h (100 = growth as untreated, 0 = no growth, -100 = all killed)
Details: 10 µM unless noted

SMILES	growth
O=C1C=CC(=O)N1c1ccc2c(c1)Cc1cc(F)ccc1-2	99% (inactive)
OCCN1CCN(c2nc(Nc3ccc(-c4nc5ccccc5[nH]4)cc3)c3cn[nH]c3n2)CC1	-97.2% (active)
COc1cc(-c2nc3ccccc3[nH]2)ccc1OCC(=O)N=Nc1c(O)[nH]c2ccc(Cl)cc12	-7.25% (active)
CC(=O)Oc1ccc(Cl)cc1CN(C(C)=O)C1CCCCC1	110% (inactive)
C=CCSSc1ncnc2c1ncn2C1OC(CO)C(O)C1O (centres undefined)	26% (inactive)
COc1cc(Nc2cc(C)nc(N3CCN(c4ccnc5cc(Cl)ccc45)CC3)n2)cc(OC)c1	17.9% (inactive)
CCN1CCN(c2nc(NCCNc3ccnc4cc(Cl)ccc34)c3ccccc3n2)CC1	-19.4% (active)
COc1ccc(C(=O)c2sc3nc4c(c(-c5cccnc5)c3c2N)CCCC4)cc1OC	90% (inactive)
CSc1nc(NCCO)c(C#N)c(-c2cccc([N+](=O)[O-])c2)n1	120% (inactive)
CN1CCN=C1c1ccc(NC(=O)c2ccc(C(=O)Nc3ccc(C4=NCCN4C)cc3)cc2)cc1	90.4% (inactive)
OCCNc1nccc(N2CCN(c3ccnc4cc(Cl)ccc34)CC2)n1	94.4% (inactive)
COc1ccc(C(=O)c2sc3nc(C)cc(C)c3c2N)cc1OC	88.7% (inactive)
COc1cccc(/C=N/NC(=O)c2ccccc2Nc2ccnc(C(F)(F)F)c2)c1O	28.7% (inactive)
C=CCSSC1N=CNc2nc[nH]c21 (centres undefined)	29.5% (inactive)
CCCCn1cnc2c(Sc3c([N+](=O)[O-])ncn3C)nc(N)nc21	102% (inactive)
Fc1ccc(CNc2cccc3[nH]c(C(F)(F)F)nc23)cc1	102% (inactive)
CCCCCCN(CCCCCC)C(=N)c1ccnc2ccccc12	73.4% (inactive)
COc1ccc(C(=S)N2CCN(c3cccc(Cl)c3)CC2)cc1	94% (inactive)
O=C(N/N=C/c1ccccc1O)c1ccccc1Nc1ccnc(C(F)(F)F)c1	34.3% (inactive)
COc1ccc(-c2cc(=O)c3c(OC)c4ccoc4cc3o2)cc1	108% (inactive)

SMILES	growth
COc1ccc(CN2c3ccccc3Oc3ccccc32)cc1F	74.2% (inactive)
C=CC(=O)Nc1cccc(-c2nc(SC)nc(NCCc3ccc(OC)c(OC)c3)c2C#N)c1	82.4% (inactive)
CC[C@H]1OC(=O)[C@H](C)[C@@H](O[C@H]2C[C@@](C)(OC)[C@@H](O)[C@H](C)O2)[C@H](C)[C@@H](O[C@@H]2O[C@H](C)C[C@H](N(C)C)[C@H]2O)[C@](C)(O)C[C@H](C)CN(C)[C@H](C)[C@@H](O)[C@]1(C)O	103% (inactive)
Cc1nc(Nc2ccc(F)c(Cl)c2)sc1C(=O)O	21% (inactive)
O=C(Nc1cccc2[nH]c(C(F)(F)F)nc12)c1ccc(-n2cnnn2)cc1	108% (inactive)
Cc1cc(Nc2ccc(C)c(Cl)c2)n2nc(C(F)(F)F)nc2n1	-32.3% (active)
CCOc1cc2c(cc1OCC)C(c1cc(OC)c(O)cc1Cl)NCC2 (centres undefined)	88.2% (inactive)
COc1ccc(CCNc2nc(SC)nc(-c3cccc([N+](=O)[O-])c3)c2C#N)cc1OC	112% (inactive)
FC(F)(F)c1nc2c(NCc3ccc(-c4ccccc4)cc3)cccc2[nH]1	79.2% (inactive)
CCN(CC)c1ccc(-c2cc(-c3cc(OC)c(OC)c(OC)c3)nc(N3CCOCC3)c2C#N)cc1	49.4% (inactive)
NC(=NCCCOc1ccc(Cl)cc1)Nc1ccc(C(F)(F)F)cc1	76.1% (inactive)
NC(=NCCCC1(c2ccccc2)CCCC1)Nc1ccc(Cl)cc1	71.1% (inactive)
O=C1c2cc3c(cc2-c2c1c1cc(F)c(F)cc1c(=O)n2CCCn1ccnc1)OCO3	29.8% (inactive)
CSc1ccc(-c2ccccc(=O)c2O)cc1	33.4% (inactive)
O=c1nc2oc3ccc4ccccc4c3cc-2s1	54.7% (inactive)
O=C1c2ccccc2OC=C(c2ccccc2)N1CCCCNc1ccc(S(=O)(=O)Nc2ncccn2)cc1	96.6% (inactive)
C=C(C)C(=O)Nc1ccc(NC(C)C)cc1	138% (inactive)
COc1cccc2c1C(=O)c1c(O)c3c(c(O)c1C2=O)C[C@](O)(C(=O)CO)C[C@H]3O[C@@H]1C[C@@H](NC(=O)CCCCCN(C)C2(c3ccc(F)cc3)CC3CCC2C3)[C@H](O)[C@@H](C)O1 (some centres undefined)	68.7% (inactive)
N#Cc1cnn(-c2nc3c(Cl)cccc3s2)c1N	92.7% (inactive)

Tested on: ACHN renal
Assay: as above
Details: 10 µM unless noted

SMILES	growth
O=C1C=CC(=O)N1c1ccc2c(c1)Cc1cc(F)ccc1-2	92.6% (inactive)
OCCN1CCN(c2nc(Nc3ccc(-c4nc5ccccc5[nH]4)cc3)c3cn[nH]c3n2)CC1	-85.3% (active)
COc1cc(-c2nc3ccccc3[nH]2)ccc1OCC(=O)N=Nc1c(O)[nH]c2ccc(Cl)cc12	31.4% (inactive)
CCN1CCN(c2nc(NCCNc3ccnc4cc(Cl)ccc34)c3ccccc3n2)CC1	-25.7% (active)
COc1ccc(C(=O)c2sc3nc4c(c(-c5cccnc5)c3c2N)CCCC4)cc1OC	77.1% (inactive)
CSc1nc(NCCO)c(C#N)c(-c2cccc([N+](=O)[O-])c2)n1	93% (inactive)
CN1CCN=C1c1ccc(NC(=O)c2ccc(C(=O)Nc3ccc(C4=NCCN4C)cc3)cc2)cc1	99.3% (inactive)
OCCNc1nccc(N2CCN(c3ccnc4cc(Cl)ccc34)CC2)n1	92.5% (inactive)
COc1ccc(C(=O)c2sc3nc(C)cc(C)c3c2N)cc1OC	88.2% (inactive)
COc1cccc(/C=N/NC(=O)c2ccccc2Nc2ccnc(C(F)(F)F)c2)c1O	5.22% (active)
C=CCSSC1N=CNc2nc[nH]c21 (centres undefined)	42.6% (inactive)
CCCCn1cnc2c(Sc3c([N+](=O)[O-])ncn3C)nc(N)nc21	99.8% (inactive)
Fc1ccc(CNc2cccc3[nH]c(C(F)(F)F)nc23)cc1	96.2% (inactive)
CCCCCCN(CCCCCC)C(=N)c1ccnc2ccccc12	53.2% (inactive)
COc1ccc(C(=S)N2CCN(c3cccc(Cl)c3)CC2)cc1	109% (inactive)
O=C(N/N=C/c1ccccc1O)c1ccccc1Nc1ccnc(C(F)(F)F)c1	5.8% (active)
C=CC(=O)Nc1cccc(-c2nc(SC)nc(NCCc3ccc(OC)c(OC)c3)c2C#N)c1	35.7% (inactive)
CC[C@H]1OC(=O)[C@H](C)[C@@H](O[C@H]2C[C@@](C)(OC)[C@@H](O)[C@H](C)O2)[C@H](C)[C@@H](O[C@@H]2O[C@H](C)C[C@H](N(C)C)[C@H]2O)[C@](C)(O)C[C@H](C)CN(C)[C@H](C)[C@@H](O)[C@]1(C)O	96.5% (inactive)
Cc1nc(Nc2ccc(F)c(Cl)c2)sc1C(=O)O	11.2% (inactive)
O=C(Nc1cccc2[nH]c(C(F)(F)F)nc12)c1ccc(-n2cnnn2)cc1	99.5% (inactive)
FC(F)(F)c1nc2c(NCc3ccc(-c4ccccc4)cc3)cccc2[nH]1	81.6% (inactive)
CCN(CC)c1ccc(-c2cc(-c3cc(OC)c(OC)c(OC)c3)nc(N3CCOCC3)c2C#N)cc1	19.5% (inactive)
NC(=NCCCOc1ccc(Cl)cc1)Nc1ccc(C(F)(F)F)cc1	9.43% (active)
NC(=NCCCC1(c2ccccc2)CCCC1)Nc1ccc(Cl)cc1	34.7% (inactive)
O=C1c2cc3c(cc2-c2c1c1cc(F)c(F)cc1c(=O)n2CCCn1ccnc1)OCO3	-55.7% (active)
O=c1nc2oc3ccc4ccccc4c3cc-2s1	41% (inactive)
O=C1c2ccccc2OC=C(c2ccccc2)N1CCCCNc1ccc(S(=O)(=O)Nc2ncccn2)cc1	100% (inactive)
C=C(C)C(=O)Nc1ccc(NC(C)C)cc1	125% (inactive)
COc1cccc2c1C(=O)c1c(O)c3c(c(O)c1C2=O)C[C@](O)(C(=O)CO)C[C@H]3O[C@@H]1C[C@@H](NC(=O)CCCCCN(C)C2(c3ccc(F)cc3)CC3CCC2C3)[C@H](O)[C@@H](C)O1 (some centres undefined)	-77.4% (active)
N#Cc1cnn(-c2nc3c(Cl)cccc3s2)c1N	67.4% (inactive)
